This passage reports z-score results from PubChem BioAssay.

The assay in a line: S6 kinase pathway phospho-S6 level changes – cell-based, A549, cytoblot, luminescence, serum-stimulated, primary screen (AID 1158).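 Further: serum-stimulated A549 lung adenocarcinoma cells; signal is phosphorylated S6 detected by cytoblot immunostaining with HRP secondary.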 The following applies: 5 h, higher = more signal.
Regarding `COc1cc2c(cc1O)C(C1CC1)N(Cc1cc3c(cc1Br)OCO3)CC2` (stereo not given), the z-score is -0.074. The figure for `C=C(CCCC)C(=O)CC[C@H](OC(C)=O)c1cccc(OCCO)c1` is 0.73. The value for `C=CC[C@]1(C(=O)N2CCCCC2)N=C(c2ccc(OCCCO)cc2)O[C@H]1c1ccccc1` was -0.232; that for `COCCOC(=O)N1C(=O)[C@@]2(c3cc(C#CCCO)ccc31)[C@H](C(=O)N1CCN(c3ncccn3)CC1)[C@H]1C(=O)O[C@H](c3ccccc3)[C@H](c3ccccc3)N1[C@@H]2c1ccccc1OCCO` was 0.69; that for `COCCOC(=O)N1C(=O)[C@@]2(c3cc(C#CCCO)ccc31)[C@H](C(=O)N1CCc3cc(OC)c(OC)cc3C1)[C@H]1C(=O)O[C@H](c3ccccc3)[C@H](c3ccccc3)N1[C@@H]2c1ccc(O)cc1` was 0.113. Take `CCCCN1CC=CC23O[C@@H]4/C=C\CCC(C)OC(=O)C4[C@H]2C(=O)N(CCCCCO)[C@@H]3C1=O` (stereo not given in full): the z-score worked out at 0.002. For the compound `C=CCN1C(=O)[C@@]2(O[C@@H](CCO)[C@H]([Si](C)(C)c3ccc(OC)cc3)[C@H]2C)c2cc(NC(=O)c3ccc(OC)cc3)ccc21`, the z-score stood at 0.26. On to `CC(=O)n1cc(C(O)C2C=CC3C(=O)N(C)C(=O)C3N2Nc2ccccc2)c2ccccc21` (stereo not given), for which the z-score is -0.994.

The compound `Cc1ccc(C(C)CC(O)C2C=CC3C(=O)N(c4ccccc4)C(=O)C3N2Nc2ccc([N+](=O)[O-])cc2)o1` (stereo not given) displayed a z-score of -0.359. The figure for `[N-]=[N+]=NCc1ccccc1[C@H]1OC(c2ccc(OCCCO)cc2)=N[C@@]1(Cc1ccccc1)C(=O)NCc1ccccc1` is -0.669; for `COc1ccc([Si](C)(C)[C@@H]2[C@@H](CCO)O[C@]3(C(=O)N(Cc4ccc(N5C(=O)COc6ccccc65)cc4)c4ccccc43)[C@H]2C)cc1` it is 0.866; for `CN(C)CCCNC(=O)[C@@]1(C)c2ccccc2C(=O)N(Cc2cc(F)cc(C(F)(F)F)c2)[C@H]1c1ccc(CO)cc1` it is -0.0103. `C=C(COC)/C(=C/C[C@@H](OC(C)=O)c1ccc(OCCO)cc1)c1cc(C(=O)OC)ccc1OC` displayed a z-score of -0.0505. As for `CCCC[C@@H]1C[C@H]1[C@@H](NC(=O)c1ccco1)c1ccc(Cl)cc1`, the z-score is -0.321. The figure for `CC1CC/C=C\[C@H]2OC34C=CCN(Cn5nnc6ccccc65)C(=O)[C@H]3N(C(CO)C(C)C)C(=O)[C@@H]4C2C(=O)O1` (stereo not given in full) is -0.174. The figure for `[N-]=[N+]=Nc1ccccc1[C@H]1OC(c2ccc(OCCCO)cc2)=N[C@@]1(Cc1ccccc1)C(=O)O` is -0.259; for `O=C1C2C=CC(C(O)C(c3ccccc3)c3ccccc3)N(n3cnnc3)C2C(=O)N1Cc1ccccc1` (stereo not given) it is -0.429. The compound `CN1C(=O)C2C=CC(C(O)Cc3ccccc3)N(Nc3ccccc3)C2C1=O` (stereo not given) came in with a z-score of -0.709. `NC(=O)[C@@H]1[C@H]2C(=O)O[C@H](c3ccccc3)[C@H](c3ccccc3)N2[C@H](c2ccc(O)cc2)[C@@]12C(=O)Nc1ccc(C#CC3(O)CCCCCC3)cc12`: the z-score is -0.231. The figure for `COCCOC(=O)N1C(=O)[C@@]2(c3cc(C#Cc4ccc(OC)cc4)ccc31)[C@H](C(=O)N1CCCCCCC1)[C@H]1C(=O)O[C@H](c3ccccc3)[C@H](c3ccccc3)N1[C@@H]2c1ccc(OCCO)cc1` is 1.93; for `CCOC(=O)C[C@H]1[C@H](OC(=O)Cc2ccc3c(c2)OCO3)[C@@H](NC(=O)c2ccc(-c3ccccc3)cc2)c2cc(OCCCO)ccc2N1C(=O)Cc1ccc(OC)cc1` it is 1.74; for `O=C1[C@H]2C=C(Br)[C@H](C[C@@H]2c2ccccc2)[C@@]12CO2` it is -0.327. `CCOC(=O)[C@H]1C/C=C/C[C@H](C(=O)OCC)C(=O)O[C@H]2[C@@H](OC)O[C@H](CO)[C@@H](OC(=O)Nc3ccc(C#N)cc3)[C@@H]2OC1=O` showed a z-score of 2.47. `COC(=O)C(CC#Cc1ccc2c(c1)[C@]1(C(=O)N2)[C@H](c2ccc(O)cc2)N2[C@H](c3ccccc3)[C@H](c3ccccc3)OC(=O)[C@H]2[C@@H]1C(=O)Nc1nc2ccccc2s1)C(=O)OC` gave a z-score of 2.08. Turning to `COc1ccc(C(O)C2C=CC3C(=O)NC(=O)C3N2Nc2ccccn2)cc1` (stereo not given), the z-score is -0.449. The value for `C#CCN(CC1=CCCCC1)[C@H](c1ccccc1Br)[C@@H](O)Cc1ccccc1` was 0.114; that for `CC(C)OC(=O)C=C1C[C@@H](c2ccccc2C(F)(F)F)O[C@@H](c2ccccc2C(F)(F)F)O1` was -0.491. The figure for `COCCCNC(=O)[C@@]1(Cc2ccccc2N=[N+]=[N-])N=C(c2ccc(OCCCO)cc2)O[C@H]1c1ccccc1N=[N+]=[N-]` is 0.621; for `O=C1C2C=CC(C(O)C3CCCCC3)N(Nc3ccc([N+](=O)[O-])cc3)C2C(=O)N1c1ccccc1` (stereo not given) it is -0.185; for `COCC(=C=CC[C@@H](O)c1ccccc1OCCO)C[C@@H](O)c1cc(Cl)cc(Cl)c1O` it is 0.35. For the compound `O=C1c2ccccc2[C@](Cc2ccccc2I)(C(=O)NC2CC2)[C@H](c2ccc(CO)cc2)N1Cc1ccccc1`, the z-score is -0.132. The compound `CCOC(=O)C[C@H]1[C@H](OC(=O)Cc2ccc3c(c2)OCO3)[C@@H](NC(=O)c2ccc3ccccc3c2)c2cc(OCCCO)ccc2N1C(=O)c1ccccc1` had a z-score of 0.0043. The value for `C=CCNC(=O)[C@H]1[C@@H]2C(=O)O[C@@H](c3ccccc3)[C@@H](c3ccccc3)N2[C@@H](c2ccc(OCCO)cc2)[C@]12C(=O)N(C(=O)OCCOC)c1ccccc12` was 0.182; that for `CCOC(=O)C[C@H]1[C@H](OC(=O)Cc2ccc3c(c2)OCO3)[C@@H](NC(=O)c2ccc(-c3ccccc3)cc2)c2cc(OCCCO)ccc2N1C(=O)c1ccc2ccccc2n1` was 2.85; that for `C=CCN1C(=O)[C@]2(O[C@H](CCO)[C@@H]([Si](C)(C)c3ccc(OC)cc3)[C@@H]2C)c2cc(N3C(=O)c4cccc5cccc3c45)ccc21` was 1.03.
